In PubChem BioAssay (Tox21):
Unmarked numbers belong to inactive results. Results filed as inconclusive are left out. Entries that show only a call come without a potency. Active and inactive are the calls of the source. Unless noted, calls follow the shape of the dose curve; as a rule, active = well fitted curve in the direction sought with a large enough effect in the repeat runs; inconclusive = weak or mixed curves; inactive = no such curve, though single readings can be large; an effect the other way counts as inactive or inconclusive.

Legend:
[1] = qHTS assay to identify small molecule antagonists of the glucocorticoid receptor (GR) signaling pathway - cell viability counter screen (AID 720693); also: nearly all actives have a fitted effect of over 55% in size
[2] = qHTS assay for identifying genotoxic compounds that show differential cytotoxicity against isogenic chicken DT40 cell lines with known DNA damage response pathways - Rev3 mutant cell line (AID 743014); also: nearly all actives have a fitted effect of over 55% in size; also: potency is read from the fitted curve at half-maximal effect
[3] = qHTS assay for identifying genotoxic compounds that show differential cytotoxicity against isogenic chicken DT40 cell lines with known DNA damage response pathways - Rad54/Ku70 mutant cell line (AID 743015); also: nearly all actives have a fitted effect of over 60% in size
[4] = qHTS assay to identify small molecule antagonists of the androgen receptor (AR) signaling pathway - cell viability counter screen (AID 743033; also: nearly all actives have a fitted effect of over 45% in size)
[5] = qHTS assay to identify small molecule antagonists of the androgen receptor (AR) signaling pathway using the MDA cell line - cell viability counter screen (AID 743041; also: nearly all actives have a fitted effect of over 45% in size)
Outline: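 Using the breast carcinoma line MDA-kb2 AR-luc, test chemicals were co-incubated with R1881 for 16 h; CellTiter-Fluor reagent, added at 15.5 h, provided a fluorescence measure of live cells.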

[6] = qHTS assay to identify small molecule antagonists of the thyroid receptor (TR) signaling pathway (AID 743065); also: series mostly up to about 70 µM; nearly all actives have a fitted effect of over 55% in size
Outline: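 Antagonism measured as loss of luciferase signal in GH3 cells stably carrying a TRE-luciferase reporter, co-treated with compound and T3 (1 nM final) for 23.5 h at 37 C. Viability was read in the same well by CellTiter-Fluor.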

[7] = test system: thyroid hormone receptor (rat, GH3 cells); test: qHTS assay to identify small molecule agonists of the thyroid receptor (TR) signaling pathway (AID 743066; calls by dose curve)
[8] = molecular target: Estrogen receptor (Homo sapiens) (UniProt P03372); test: qHTS assay to identify small molecule antagonists of the estrogen receptor alpha (ER-alpha) signaling pathway (AID 743069; active = well fitted curve in the direction sought with a large enough effect in the signal ratio in the repeat runs, not every such curve was filed as active; the % refers to the signal ratio)
Sequence of Estrogen receptor (Homo sapiens) (P03372 whole entry, looked up): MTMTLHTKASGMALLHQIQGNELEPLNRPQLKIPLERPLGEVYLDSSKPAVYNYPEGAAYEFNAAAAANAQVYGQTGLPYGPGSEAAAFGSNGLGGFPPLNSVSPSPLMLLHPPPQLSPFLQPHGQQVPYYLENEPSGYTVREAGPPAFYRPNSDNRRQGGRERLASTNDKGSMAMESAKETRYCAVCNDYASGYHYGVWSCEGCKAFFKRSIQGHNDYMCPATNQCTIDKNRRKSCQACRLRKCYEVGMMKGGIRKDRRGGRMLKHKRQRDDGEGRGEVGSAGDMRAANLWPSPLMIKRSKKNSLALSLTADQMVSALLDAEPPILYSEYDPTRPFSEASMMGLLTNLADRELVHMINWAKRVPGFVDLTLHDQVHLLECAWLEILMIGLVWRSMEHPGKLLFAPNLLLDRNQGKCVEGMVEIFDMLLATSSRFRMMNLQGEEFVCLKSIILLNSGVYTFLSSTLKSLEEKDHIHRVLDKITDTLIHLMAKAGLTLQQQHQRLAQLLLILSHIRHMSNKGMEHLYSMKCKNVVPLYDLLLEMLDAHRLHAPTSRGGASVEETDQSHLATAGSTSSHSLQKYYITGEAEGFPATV
Outline: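 Fluorescence intensity from a beta-lactamase FRET substrate served as the read-out. Cells: HEK293 with stably integrated ER-alpha-UAS-bla reporter. Agonist 17beta-estradiol was co-added with compounds; incubation 18 hr at 37C, substrate 2 hr at room temperature.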

[9] = qHTS assay to identify small molecule antagonists of the estrogen receptor alpha (ER-alpha) signaling pathway - cell viability counter screen (AID 743074; calls by dose curve; also: nearly all actives have a fitted effect of over 45% in size)
[10] = molecular target: Estrogen receptor (Homo sapiens) (UniProt P03372); test: qHTS assay to identify small molecule agonists of the estrogen receptor alpha (ER-alpha) signaling pathway (AID 743075; calls by dose curve)
[11] = molecular target: Estrogen receptor (Homo sapiens) (UniProt P03372); test: qHTS assay to identify small molecule agonists of the estrogen receptor alpha (ER-alpha) signaling pathway using the BG1 cell line (AID 743079); also: nearly all actives have a fitted effect of over 20% in size; also: potency is read from the fitted curve at half-maximal effect
[12] = qHTS assay to identify small molecule antagonists of the estrogen receptor alpha (ER-alpha) signaling pathway using the BG1 cell line (AID 743080; calls by dose curve;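 also: BG1 cells stimulated with 17beta-estradiol alongside compound; series mostly up to about 70 µM; nearly all actives have a fitted effect of over 25% in size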)
Outline: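 Endogenous full-length ER-alpha in BG1-Luc-4E2 cells drives a stably integrated 4×ERE luciferase gene; compounds were tested against 17beta-estradiol over 21.5 h, with luminescence and multiplexed viability fluorescence recorded.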

[13] = qHTS assay to identify small molecule antagonists of the estrogen receptor alpha (ER-alpha) signaling pathway using the BG1 cell line - cell viability counter screen (AID 743081);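 also: compound given together with 17beta-estradiol as the ER stimulus; series mostly up to about 70 µM; nearly all actives have a fitted effect of over 45% in size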
Aromatase (Homo sapiens) = Aromatase (Homo sapiens) (UniProt P11511); test: qHTS assay to identify aromatase inhibitors (AID 743083); also: series mostly up to about 70 µM; nearly all actives have a fitted effect of over 55% in size
Sequence of Aromatase (Homo sapiens) (P11511 whole entry, looked up): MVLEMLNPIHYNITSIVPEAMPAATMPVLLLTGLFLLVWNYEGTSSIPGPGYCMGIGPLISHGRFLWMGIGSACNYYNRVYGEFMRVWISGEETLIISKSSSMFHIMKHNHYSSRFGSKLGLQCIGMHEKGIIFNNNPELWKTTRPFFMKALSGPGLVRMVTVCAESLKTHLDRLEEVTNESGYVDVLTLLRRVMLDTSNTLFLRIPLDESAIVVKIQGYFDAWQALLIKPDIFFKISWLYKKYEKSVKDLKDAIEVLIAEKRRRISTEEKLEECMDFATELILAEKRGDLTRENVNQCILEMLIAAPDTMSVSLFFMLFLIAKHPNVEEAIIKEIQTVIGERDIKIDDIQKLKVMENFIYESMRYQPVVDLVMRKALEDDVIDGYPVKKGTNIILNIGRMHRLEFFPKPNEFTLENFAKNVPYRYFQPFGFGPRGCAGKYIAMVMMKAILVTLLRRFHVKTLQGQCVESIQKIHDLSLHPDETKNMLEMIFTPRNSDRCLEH

[14] = qHTS assay to identify small molecule antagonists of the thyroid receptor (TR) signaling pathway - cell viability counter screen (AID 743064); also: nearly all actives have a fitted effect of over 50% in size
Outline: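 In rat pituitary GH3.TRE-Luc reporter cells co-exposed to compound and 1 nM T3 for 23.5 h, cytotoxicity was assessed with CellTiter-Fluor in the same wells, read by fluorescence.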

[15] = qHTS assay for identifying genotoxic compounds that show differential cytotoxicity against isogenic chicken DT40 cell lines with known DNA damage response pathways - wild type cell line (AID 743012); also: nearly all actives have a fitted effect of over 60% in size
Outline: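 300 wt DT40 cells/well; cpd (DMSO) pintool-transferred after ~0.5 h at 37 C/5% CO2; 40 h incubation; CellTiter-Glo added, 30 min RT; luminescence read.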

[16] = molecular target: Androgen receptor (Homo sapiens) (UniProt P10275); test: qHTS assay to identify small molecule antagonists of the androgen receptor (AR) signaling pathway (AID 743035; active = well fitted inhibition curve with a large enough effect in the signal ratio in the repeat runs, not every such curve was filed as active; the % refers to the signal ratio)
Sequence of Androgen receptor (Homo sapiens) (P10275 whole entry, looked up): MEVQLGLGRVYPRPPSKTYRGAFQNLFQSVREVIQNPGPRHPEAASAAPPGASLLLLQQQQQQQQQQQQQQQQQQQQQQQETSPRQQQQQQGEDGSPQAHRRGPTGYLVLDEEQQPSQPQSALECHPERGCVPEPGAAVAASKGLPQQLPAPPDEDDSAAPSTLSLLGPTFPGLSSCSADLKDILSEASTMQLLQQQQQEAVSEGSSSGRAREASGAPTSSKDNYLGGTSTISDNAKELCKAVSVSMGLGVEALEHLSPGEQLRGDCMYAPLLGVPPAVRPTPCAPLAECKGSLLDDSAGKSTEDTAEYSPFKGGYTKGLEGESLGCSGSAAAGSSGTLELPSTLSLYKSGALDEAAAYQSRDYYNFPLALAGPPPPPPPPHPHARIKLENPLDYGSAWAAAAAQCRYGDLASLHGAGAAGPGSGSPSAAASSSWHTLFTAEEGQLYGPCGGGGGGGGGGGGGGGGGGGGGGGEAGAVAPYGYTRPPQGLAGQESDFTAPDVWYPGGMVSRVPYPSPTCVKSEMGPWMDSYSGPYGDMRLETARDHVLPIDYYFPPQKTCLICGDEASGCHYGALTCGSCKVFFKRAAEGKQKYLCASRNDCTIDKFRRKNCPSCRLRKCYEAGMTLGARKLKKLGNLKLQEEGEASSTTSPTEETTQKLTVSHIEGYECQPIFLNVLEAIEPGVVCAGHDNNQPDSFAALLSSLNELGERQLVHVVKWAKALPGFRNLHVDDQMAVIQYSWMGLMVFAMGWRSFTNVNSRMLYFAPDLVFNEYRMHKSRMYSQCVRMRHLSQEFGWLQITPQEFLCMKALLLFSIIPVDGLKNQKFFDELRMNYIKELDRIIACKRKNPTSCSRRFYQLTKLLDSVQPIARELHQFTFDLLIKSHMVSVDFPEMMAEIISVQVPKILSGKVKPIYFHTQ
Outline: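 In this cell-based reporter screen, compounds were tested in concentration series against R1881-activated HEK293 cells expressing beta-lactamase under UAS control; after 16 h at 37C, FRET substrate was added and fluorescence read 2 h later.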

[17] = molecular target: Androgen receptor (Homo sapiens) (UniProt P10275); test: qHTS assay to identify small molecule agonists of the androgen receptor (AR) signaling pathway (AID 743036; active = well fitted activation curve with a large enough effect in the signal ratio in the repeat runs, with a control signal flat, not every such curve was filed as active; the % refers to the signal ratio)
Outline: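 Cell-based FRET reporter assay: HEK293 line with a UAS-beta-lactamase construct, compounds added in DMSO, 16 h exposure at 37C, then 2 h substrate step at room temperature and fluorescence intensity read.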

[18] = molecular target: Androgen receptor (Homo sapiens) (UniProt P10275); test: qHTS assay to identify small molecule agonists of the androgen receptor (AR) signaling pathway using the MDA cell line (AID 743040; also: nearly all actives have a fitted effect of over 20% in size)
Outline: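 Stable MMTV-luciferase reporter in MDA-kb2 cells; note the promoter carries GR as well as AR response elements. 16 h compound treatment, 37C, 0% CO2; ONE-Glo luminescence endpoint.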

[19] = molecular target: Androgen receptor (Homo sapiens) (UniProt P10275); test: qHTS assay to identify small molecule antagonists of the androgen receptor (AR) signaling pathway using the MDA cell line (AID 743042; also: nearly all actives have a fitted effect of over 55% in size)
Outline: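 Antagonist mode: compounds plus R1881 agonist added to MDA-kb2 AR-luc cells, incubated 16 h at 37C. Luciferase reporter luminescence quantified, with multiplexed CellTiter-Fluor readout for cell viability.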

Row | SMILES | outcome [1] | Potency [2] | Potency [3] | outcome [4] | outcome [5] | Potency [6] | Potency [7] | outcome [8] | Potency [9] | Potency [10] | Potency [11] | Potency [12] | outcome [13] | Potency (Aromatase (Homo sapiens)) | Potency [14] | Potency [15] | outcome [16] | outcome [17] | outcome [18] | outcome [19]
1 | O=S(=O)(O)CC(O)CCl (configuration not stated) | inactive | inactive | inactive | inactive | inactive | inactive | inactive | inactive | inactive | inactive | inactive | inactive | inactive | inactive |  |  |  |  |  | 
2 | CC(=O)c1ccc2ccc3ccccc3c2c1 | inactive | 60.8 µM (active) |  |  | inactive | inactive | inactive | inactive | inactive | inactive | 8.58 µM (active) |  | inactive | inactive | inactive |  |  |  |  | 
3 | COCCCOc1cc(C[C@@H](C[C@H](N)[C@@H](O)C[C@H](C(=O)NCC(C)(C)C(N)=O)C(C)C)C(C)C)ccc1OC | inactive | inactive | inactive | inactive | inactive | inactive | inactive | inactive |  | inactive | inactive | inactive | inactive | inactive |  |  |  |  |  | 
4 | N[C@H]1C(O)O[C@H](CO)[C@@H](O)[C@@H]1O (some centres not stated) |  | inactive | inactive | inactive | inactive | inactive | inactive | inactive | inactive | inactive | 0.531 µM (active) | inactive | inactive | inactive | inactive | inactive | inactive | inactive | inactive | inactive
5 | CCOC(=O)COc1ccc2c(C)c(CCN(CC)CC)c(=O)oc2c1Cl | inactive |  |  |  |  |  | inactive | inactive | inactive | inactive | inactive | inactive | inactive | inactive |  |  |  |  |  | 
6 | C=CCN(CC=C)CC=C | inactive | inactive | inactive | inactive | inactive | inactive | inactive |  |  |  |  |  | inactive | inactive |  |  |  |  |  | 
7 | COC(=O)C(c1ccccc1Cl)N1CCc2sccc2C1 (configuration not stated) | inactive |  |  | inactive |  |  | inactive |  | inactive |  |  | inactive | inactive | inactive | inactive |  |  |  |  | 
8 | C=CCON/C(CCC)=C1\C(=O)CC(C)(C)C(C(=O)OC)=C1O | inactive | inactive | inactive | inactive | inactive | inactive | inactive |  | inactive |  |  |  | inactive | inactive |  |  |  |  |  | 
9 | CC(C)C[P+](C)(CC(C)C)CC(C)C |  | inactive | inactive | inactive | inactive | inactive | inactive | inactive | inactive | inactive | inactive | inactive | inactive | inactive | inactive | inactive |  |  |  | 
10 | O=Cc1ccc(C(=O)O)cc1 |  | inactive | inactive | inactive | inactive | inactive | inactive | inactive | inactive | inactive | inactive | inactive | inactive | inactive | inactive | inactive |  |  |  | 
11 | CC(=O)OCC(=O)[C@@]1(O)CC[C@H]2[C@@H]3CCC4=CC(=O)C=C[C@]4(C)[C@H]3[C@@H](O)C[C@@]21C |  | inactive |  |  | inactive |  |  |  | inactive |  | 11.9 µM (active) |  | inactive | inactive |  | inactive |  |  |  | 
12 | CCCC(=O)C(CC)Sc1ccoc1C (configuration not stated) |  |  |  | inactive | inactive | inactive | inactive | inactive | inactive | inactive | inactive | inactive | inactive | inactive | inactive |  | inactive | inactive | inactive | inactive
13 | C=CC(=O)OCCOCCOCC |  | inactive | inactive | inactive | inactive | inactive | inactive |  | inactive |  |  |  | inactive | inactive | inactive | inactive |  |  |  | 
14 | CNC(C)=O |  | inactive | inactive | inactive | inactive | inactive | inactive | inactive | inactive | inactive | inactive | inactive | inactive | inactive | inactive | inactive |  |  |  | 
15 | COc1ccc(Cl)cc1C |  | inactive | inactive | inactive | inactive | inactive | inactive |  | inactive |  |  |  | inactive | inactive | inactive | inactive |  |  |  | 
16 | C=CCCCCCCCCOC(C)=O |  | inactive |  | inactive | inactive | inactive | inactive | inactive | inactive | inactive | inactive | inactive | inactive | inactive | inactive | inactive |  |  |  | 
17 | C[n+]1ccccc1/C=N/O |  |  | inactive |  | inactive | inactive | inactive | inactive | inactive | inactive | inactive | inactive | inactive | inactive | inactive | inactive |  |  |  | 
18 | O=C(O)Cc1c(Cl)ccc(Cl)c1Cl |  | inactive | inactive | inactive | inactive | inactive | inactive | inactive | inactive | inactive | inactive | inactive | inactive | inactive |  | inactive |  |  |  | 
19 | Cc1cccc(N)n1 |  |  |  | inactive | inactive | inactive | inactive | inactive | inactive | inactive | inactive | inactive | inactive | inactive | inactive |  |  |  |  | 
20 | C[C@@H](CN1CC(=O)NC(=O)C1)N1CC(=O)NC(=O)C1 |  | inactive |  |  |  | inactive | inactive | inactive | inactive | inactive | inactive | inactive | inactive | inactive |  | inactive | inactive | inactive | inactive | inactive
